Compound activity: PubChem, Broad Institute
The entries come from a sample that favours hits as a whole.
Tg IFNy HTS = T. gondii growth inhibition with IFN-gamma, primary screen, cell-based. Toxoplasma gondii growth in IFN-gamma-treated host cells; active compounds read low. activity change, negative = inhibition, % (test concentration not listed). 3.8% of 69,000 active. AID 1259416, 2018; in the data active = activity change below about -70%, passing the limit was not always enough;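 also: host cells are HeLa cells infected with Toxoplasma gondii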
Large screens that a line does not name were inactive; ! = not active in a repeat.

O=C1CC2(CCN(C(=O)Cc3ccc4c(c3)OCO4)CC2)CN1	none
CCOc1ccc(S(=O)(=O)N2CCc3nc(-c4ccc(OC)cc4)sc3C2)cc1	none
COc1cc(NC(=O)Nc2ccc(OC(F)(F)F)cc2)cc(C(F)(F)F)c1	Tg IFNy HTS -96
Cc1ccccc1CSCC(=O)Nc1c[nH]c(=O)[nH]c1=O	none
Cn1ncc2c3ccccc3n(CC(=O)NCCCN3CCCC3)c2c1=O	none
Cc1cc(C(=O)N2CC(=O)N(C3CCCCC3)CC(OCc3ccccc3)C2)nc(C)n1 (configuration not stated)	none
CCCCc1nnc(NC(=O)C2CC(=O)N(CCc3c[nH]c4ccc(C)cc34)C2)s1 (configuration not stated)	none
Cn1cc(-c2nc(C3CCN(S(C)(=O)=O)CC3)cc3c2ncn3C)cn1	none
CCn1c(SCc2nc(-c3cccc(Cl)c3)oc2C)nc2c(=O)[nH]cnc21	none
Cc1ccc(-c2nnc(-c3nc(Nc4ccc(F)cc4)c4ccccc4n3)o2)cc1	none
CN1CCCCC1CCC(=O)N1CC(n2cccn2)C1 (configuration not stated)	none
CSC1SCC2C(=O)N(C)C(C(C)C)C(=O)OCC(NC(=O)c3cnc4ccccc4n3)C(=O)NC(C)C(=O)N(C)C1C(=O)N(C)C(C(C)C)C(=O)OCC(NC(=O)c1cnc3ccccc3n1)C(=O)NC(C)C(=O)N2C (configuration not stated)	Tg IFNy HTS -77
COc1ccc(-c2cc3c(=O)n(Cc4nc(-c5ccc(Cl)cc5)oc4C)ccn3n2)cc1OC	none
COc1cccc(NC(=O)c2ccc3c(c2)[nH]c(=O)n3C2CCCCC2)c1	Tg IFNy HTS -83
CCN1c2cc(C)ccc2-n2cccc2C12CCN(C(=O)c1ccccc1OC)CC2	none
COCC1CN(S(=O)(=O)c2ccccc2)Cc2ccnn2C1 (configuration not stated)	none
COc1cc(C(F)(F)F)cc(C(F)(F)F)c1C(N)=O	none
COC(=O)c1c(NCc2ccccc2)c2cccc(Cl)c2[nH]c1=O	none
CCc1c(C)sc2ncnc(N3CC(c4ccccn4)C3)c12	none
Clc1ccccc1CSc1nc(NC2CCCCC2)c2ccccc2n1	none
Cc1cc2nc(-c3nccs3)cc(C(F)(F)F)n2n1	none
Cc1scc(C(=O)N2C[C@H](N)C[C@H]2C(=O)NC(C)C)c1-c1ccccc1	none
CNc1cc2c(Nc3cccc(Br)c3)ncnc2cn1	none
CCCC(Nc1nc(C(=O)OCC)nc2ccccc12)c1cccs1 (configuration not stated)	none
N#Cc1ccc(-c2ccc3c(c2)[C@@H]2[C@@H](CCN2C(=O)C2CCCCC2)[C@H](CO)N3)cc1	none
O=C(c1cnccn1)N1CCC(c2nc3ccc(-c4cccc(F)c4)cn3n2)CC1	Tg IFNy HTS -72
COCCN1CCN(c2ccc3ccc(C(=O)NCc4cccs4)cn23)CC1	none
Cc1ccc(/C=C/C(=O)N2CCCC(c3nc(CCNC(=O)C4CC4)cs3)C2)cc1 (configuration not stated)	none
O=C(CCc1ccccc1)Nc1ccccc1C(F)(F)F	none
COC1C=COC2(C)Oc3c(C)c(O)c4c(c3C2=O)C2(C=C(NC(=O)/C(C)=C\C=C/C(C)C(O)C(C)C(O)C(C)C(OC(C)=O)C1C)C4=O)OCC(=O)O2 (configuration not stated)	none
Nc1c(-c2ccccn2)nsc1C(=O)N1CCC(N2CCCCC2)CC1	none
S=c1nc[nH]c2[nH]ncc12	none
CCc1ccc(NC(=O)N2CCC3(CC2)OC(C(=O)NCC(C)C)Cn2ccnc23)cc1 (configuration not stated)	none
COc1ccc(-c2nc(C)c(CCNC(=O)C(=O)Nc3ccccc3C)s2)cc1OC	Tg IFNy HTS -75.6
O=C(C[C@H]1NCCC[C@@H]1O)Cn1cnc2cc(Br)c(Cl)cc2c1=O	Tg IFNy HTS -80
CCOC(=O)c1oc2ccc(CNC3CCCCC3)c(Cl)c2c1C	none
Cc1oc(-c2ccccc2)nc1CNS(=O)(=O)c1ccc(C(C)C)cc1	none
C=CCN1C(=O)COC2(CCN(Cc3cnn(C)c3)CC2)C1C (configuration not stated)	Tg IFNy HTS -78
Cc1c(-c2ccccc2)sc(N)c1C#N	none
Cc1cccc(-c2nnc(-c3nc(NCc4ccccc4C)c4ccccc4n3)o2)c1	Tg IFNy HTS -91.2
O=C(c1ccoc1)N1CCC(N2CCCC(C(=O)N3CCOCC3)C2)CC1 (configuration not stated)	none
COCCN1CCN(C(=O)c2ccno2)Cc2cccnc21	none
O=S(=O)(c1ccc(F)cc1)N1CCCc2ccccc21	none
CCc1nc(OCC(=O)Nc2ccc(Cl)c(Cl)c2)c2ccccc2n1	none
Cc1c(-c2ccnn2C)cc(C(=O)NCc2ccc(S(C)(=O)=O)cn2)c(=O)n1-c1cccc(C(F)(F)F)c1	none
CC(C)NC(=O)N1CC[C@H]2[C@@H]1c1cc(C#Cc3ccccc3)ccc1N(C)[C@H]2CO	none
Cc1ccc(S(=O)(=O)Nc2ccc3c(c2)CCC(=O)N3CC(C)C)cc1	none
Cc1cccc(CN(Cc2ccc(C)o2)C2CC(C)(C)NC(C)(C)C2)n1	none
